Data from paper PMC11006913.
Changes are numbered by the printed parent chain.

Experiments:
Test in all cases: PBM; 200 nM protein, PBS
Conditions in all cases: dsDNA, one strand shown
CRX [1] = target: CRX (Homo sapiens, UniProt O43186 26-111)
CRX [2] = target: CRX (Homo sapiens, UniProt O43186 26-111, E42D)
PITX2 = PITX2 (Homo sapiens, UniProt Q99697 72-157)
CRX [3] = target: CRX (Homo sapiens, UniProt O43186 26-111, R41L)
PROP1 [4] = target: PROP1 (Homo sapiens, UniProt O75360 56-141)
PROP1 [5] = target: PROP1 (Homo sapiens, UniProt O75360 56-141, R99H)
PROP1 (Homo sapiens, UniProt O75360 56-141, R99H), sequence (O75360 56-141 R99H): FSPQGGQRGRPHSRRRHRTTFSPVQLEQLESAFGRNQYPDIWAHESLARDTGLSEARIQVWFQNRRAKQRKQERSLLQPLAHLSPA

PROP1 [6] = target: PROP1 (Homo sapiens, UniProt O75360 56-141, F88S)
PROP1 (Homo sapiens, UniProt O75360 56-141, F88S), sequence (O75360 56-141 F88S): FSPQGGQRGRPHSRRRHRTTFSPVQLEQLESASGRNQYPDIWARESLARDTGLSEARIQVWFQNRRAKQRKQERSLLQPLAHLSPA

ALX3 [7] = target: ALX3 (Homo sapiens, UniProt O95076 139-225, N203Q)
ALX3 (Homo sapiens, UniProt O95076 139-225, N203Q), sequence (O95076 139-225 N203Q): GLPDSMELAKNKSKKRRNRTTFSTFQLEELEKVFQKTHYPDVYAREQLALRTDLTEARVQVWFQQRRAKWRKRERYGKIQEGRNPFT

ALX3 [8] = target: ALX3 (Homo sapiens, UniProt O95076 139-225)
ALX3 (Homo sapiens, UniProt O95076 139-225), sequence (O95076 139-225): as the sequence (O95076 139-225 N203Q) above, with Q65N counted along it

ALX3 [9] = target: ALX3 (Homo sapiens, UniProt O95076 139-225, L168Q)
ALX3 (Homo sapiens, UniProt O95076 139-225, L168Q), sequence (O95076 139-225 L168Q): as the sequence (O95076 139-225 N203Q) above, with L30Q, Q65N counted along it

ALX3 [10] = target: ALX3 (Homo sapiens, UniProt O95076 139-225, L168V)
ALX3 (Homo sapiens, UniProt O95076 139-225, L168V), sequence (O95076 139-225 L168V): as the sequence (O95076 139-225 N203Q) above, with L30V, Q65N counted along it

ALX3 [11] = target: ALX3 (Homo sapiens, UniProt O95076 139-225, N203S)
ALX3 (Homo sapiens, UniProt O95076 139-225, N203S), sequence (O95076 139-225 N203S): as the sequence (O95076 139-225 N203Q) above, with Q65S counted along it

NKX2-6 [12] = target: T1, NKX2-6 (Homo sapiens, UniProt A6NCS4 118-204)
T1 sequence: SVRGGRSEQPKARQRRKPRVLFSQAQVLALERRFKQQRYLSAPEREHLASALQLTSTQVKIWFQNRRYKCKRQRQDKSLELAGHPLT

NKX2-6 [13] = target: T2, NKX2-6 (Homo sapiens, UniProt A6NCS4 118-204, F151L)
T2 sequence: T1 sequence with F34L

MSX2 [14] = target: MSX2 (Homo sapiens, UniProt P35548 130-214, R199I)
MSX2 (Homo sapiens, UniProt P35548 130-214, R199I), sequence (P35548 130-214 R199I): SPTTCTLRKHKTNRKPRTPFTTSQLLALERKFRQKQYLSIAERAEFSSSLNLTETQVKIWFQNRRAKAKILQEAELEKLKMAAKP

MSX2 [15] = target: MSX2 (Homo sapiens, UniProt P35548 130-214)
MSX2 (Homo sapiens, UniProt P35548 130-214), sequence (P35548 130-214): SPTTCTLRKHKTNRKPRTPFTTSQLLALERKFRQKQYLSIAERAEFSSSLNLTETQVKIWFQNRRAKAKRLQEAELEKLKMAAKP

MSX2 [16] = target: MSX2 (Homo sapiens, UniProt P35548 130-214, F161Y)
MSX2 (Homo sapiens, UniProt P35548 130-214, F161Y), sequence (P35548 130-214 F161Y): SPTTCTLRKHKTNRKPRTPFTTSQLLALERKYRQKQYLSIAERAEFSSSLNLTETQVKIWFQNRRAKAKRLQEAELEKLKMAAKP

ALX1 [17] = target: ALX1 (Homo sapiens, UniProt Q15699 118-204, L144V)
ALX1 (Homo sapiens, UniProt Q15699 118-204, L144V), sequence (Q15699 118-204 L144V): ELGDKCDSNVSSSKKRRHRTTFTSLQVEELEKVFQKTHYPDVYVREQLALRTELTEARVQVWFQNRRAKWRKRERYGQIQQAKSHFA

ALX1 [18] = target: ALX1 (Homo sapiens, UniProt Q15699 118-204, L144R)
ALX1 (Homo sapiens, UniProt Q15699 118-204, L144R), sequence (Q15699 118-204 L144R): as the sequence (Q15699 118-204 L144V) above, with V27R counted along it

ALX1 [19] = target: ALX1 (Homo sapiens, UniProt Q15699 118-204)
ALX1 (Homo sapiens, UniProt Q15699 118-204), sequence (Q15699 118-204): as the sequence (Q15699 118-204 L144V) above, with V27L counted along it

CRX (Homo sapiens, UniProt O43186 26-111, R41L), sequence (O43186 26-111 R41L): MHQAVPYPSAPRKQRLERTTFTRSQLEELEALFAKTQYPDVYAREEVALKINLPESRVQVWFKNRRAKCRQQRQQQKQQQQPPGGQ
CRX (Homo sapiens, UniProt O43186 26-111, E42D), sequence (O43186 26-111 E42D): as the sequence (O43186 26-111 R41L) above, with L16R, E17D counted along it
CRX (Homo sapiens, UniProt O43186 26-111), sequence (O43186 26-111): as the sequence (O43186 26-111 R41L) above, with L16R counted along it
PROP1 (Homo sapiens, UniProt O75360 56-141), sequence (O75360 56-141): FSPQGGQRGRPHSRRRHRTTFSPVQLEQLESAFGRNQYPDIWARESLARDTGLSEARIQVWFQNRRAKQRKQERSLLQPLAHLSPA

TAATCCTA
binding signal (CRX [1]): 13.4 upbm affinity estimate (log intensity, higher = more binding, comparable within an allelic series)
binding signal (CRX [2]): 13.4 upbm affinity estimate (log intensity, higher = more binding, comparable within an allelic series)
binding signal (PITX2): 13.2 upbm affinity estimate (log intensity, higher = more binding, comparable within an allelic series)
binding signal (CRX [3]): 13.3 upbm affinity estimate (log intensity, higher = more binding, comparable within an allelic series)

GCGGATTA
binding signal (CRX [1]): 13.6 upbm affinity estimate (log intensity, higher = more binding, comparable within an allelic series)
binding signal (CRX [2]): 13.7 upbm affinity estimate (log intensity, higher = more binding, comparable within an allelic series)
binding signal (PITX2): 13.3 upbm affinity estimate (log intensity, higher = more binding, comparable within an allelic series)
binding signal (CRX [3]): 13.6 upbm affinity estimate (log intensity, higher = more binding, comparable within an allelic series)

CATAATCC
binding signal (CRX [1]): 13.4 upbm affinity estimate (log intensity, higher = more binding, comparable within an allelic series)
binding signal (CRX [2]): 13.4 upbm affinity estimate (log intensity, higher = more binding, comparable within an allelic series)
binding signal (PITX2): 13.1 upbm affinity estimate (log intensity, higher = more binding, comparable within an allelic series)
binding signal (PROP1 [4]): 8.29 upbm affinity estimate (log intensity, higher = more binding, comparable within an allelic series)
binding signal (PROP1 [5]): 7.92 upbm affinity estimate (log intensity, higher = more binding, comparable within an allelic series)
binding signal (PROP1 [6]): 7.15 upbm affinity estimate (log intensity, higher = more binding, comparable within an allelic series)
binding signal (CRX [3]): 13.4 upbm affinity estimate (log intensity, higher = more binding, comparable within an allelic series)

GAGACTGC
binding signal (CRX [1]): 8.28 upbm affinity estimate (log intensity, higher = more binding, comparable within an allelic series)
binding signal (CRX [2]): 8.22 upbm affinity estimate (log intensity, higher = more binding, comparable within an allelic series)
binding signal (ALX3 [7]): 7.74 upbm affinity estimate (log intensity, higher = more binding, comparable within an allelic series)
binding signal (ALX3 [8]): 7.6 upbm affinity estimate (log intensity, higher = more binding, comparable within an allelic series)
binding signal (ALX3 [9]): 7.71 upbm affinity estimate (log intensity, higher = more binding, comparable within an allelic series)
binding signal (ALX3 [10]): 7.72 upbm affinity estimate (log intensity, higher = more binding, comparable within an allelic series)
binding signal (CRX [3]): 8.35 upbm affinity estimate (log intensity, higher = more binding, comparable within an allelic series)
binding signal (ALX3 [11]): 7.73 upbm affinity estimate (log intensity, higher = more binding, comparable within an allelic series)

CGGATTAA
binding signal (CRX [1]): 13.7 upbm affinity estimate (log intensity, higher = more binding, comparable within an allelic series)
binding signal (CRX [2]): 13.8 upbm affinity estimate (log intensity, higher = more binding, comparable within an allelic series)
binding signal (PITX2): 13.4 upbm affinity estimate (log intensity, higher = more binding, comparable within an allelic series)
binding signal (CRX [3]): 13.7 upbm affinity estimate (log intensity, higher = more binding, comparable within an allelic series)

ACGCCAGC
binding signal (CRX [1]): 8.41 upbm affinity estimate (log intensity, higher = more binding, comparable within an allelic series)
binding signal (CRX [2]): 8.28 upbm affinity estimate (log intensity, higher = more binding, comparable within an allelic series)
binding signal (NKX2-6 [12]): 9.57 upbm affinity estimate (log intensity, higher = more binding, comparable within an allelic series)
binding signal (NKX2-6 [13]): 9.3 upbm affinity estimate (log intensity, higher = more binding, comparable within an allelic series)
binding signal (CRX [3]): 8.46 upbm affinity estimate (log intensity, higher = more binding, comparable within an allelic series)

CGCGCCAG
binding signal (CRX [1]): 8.61 upbm affinity estimate (log intensity, higher = more binding, comparable within an allelic series)
binding signal (CRX [2]): 8.52 upbm affinity estimate (log intensity, higher = more binding, comparable within an allelic series)
binding signal (MSX2 [14]): 9.5 upbm affinity estimate (log intensity, higher = more binding, comparable within an allelic series)
binding signal (MSX2 [15]): 9.73 upbm affinity estimate (log intensity, higher = more binding, comparable within an allelic series)
binding signal (MSX2 [16]): 9.71 upbm affinity estimate (log intensity, higher = more binding, comparable within an allelic series)
binding signal (CRX [3]): 8.44 upbm affinity estimate (log intensity, higher = more binding, comparable within an allelic series)

TGGATTAA
binding signal (CRX [1]): 13.4 upbm affinity estimate (log intensity, higher = more binding, comparable within an allelic series)
binding signal (CRX [2]): 13.5 upbm affinity estimate (log intensity, higher = more binding, comparable within an allelic series)
binding signal (PITX2): 13.3 upbm affinity estimate (log intensity, higher = more binding, comparable within an allelic series)
binding signal (CRX [3]): 13.2 upbm affinity estimate (log intensity, higher = more binding, comparable within an allelic series)

CTCCGCGC
binding signal (CRX [1]): 8.47 upbm affinity estimate (log intensity, higher = more binding, comparable within an allelic series)
binding signal (CRX [2]): 8.47 upbm affinity estimate (log intensity, higher = more binding, comparable within an allelic series)
binding signal (ALX3 [7]): 7.75 upbm affinity estimate (log intensity, higher = more binding, comparable within an allelic series)
binding signal (ALX3 [8]): 7.82 upbm affinity estimate (log intensity, higher = more binding, comparable within an allelic series)
binding signal (ALX3 [9]): 7.71 upbm affinity estimate (log intensity, higher = more binding, comparable within an allelic series)
binding signal (ALX3 [10]): 7.69 upbm affinity estimate (log intensity, higher = more binding, comparable within an allelic series)
binding signal (CRX [3]): 8.43 upbm affinity estimate (log intensity, higher = more binding, comparable within an allelic series)
binding signal (ALX3 [11]): 7.76 upbm affinity estimate (log intensity, higher = more binding, comparable within an allelic series)

GCAAGGAC
binding signal (CRX [1]): 8.57 upbm affinity estimate (log intensity, higher = more binding, comparable within an allelic series)
binding signal (CRX [2]): 8.32 upbm affinity estimate (log intensity, higher = more binding, comparable within an allelic series)
binding signal (ALX1 [17]): 6.53 upbm affinity estimate (log intensity, higher = more binding, comparable within an allelic series)
binding signal (ALX1 [18]): 6.6 upbm affinity estimate (log intensity, higher = more binding, comparable within an allelic series)
binding signal (CRX [3]): 8.3 upbm affinity estimate (log intensity, higher = more binding, comparable within an allelic series)
binding signal (ALX1 [19]): 6.36 upbm affinity estimate (log intensity, higher = more binding, comparable within an allelic series)
